# Assay results from PMC4336329 (PLoS ONE, 2015).
# The campaign covered roughly 310,000 compounds. About 2,200 (0.71%) showed an effect of 50% or more. Effects have a minus sign here. Shown is part of a subset that was picked to be rich in strong results.
# Molecular target: human ether-à-go-go-related gene (hERG) potassium channel (human, UniProt Q12809)
# Test: primary screen, population patch clamp on CHO cells stably expressing hERG; higher = less effect of the substance
# Sequence of human ether-à-go-go-related gene (hERG) potassium channel (Q12809 whole entry, looked up): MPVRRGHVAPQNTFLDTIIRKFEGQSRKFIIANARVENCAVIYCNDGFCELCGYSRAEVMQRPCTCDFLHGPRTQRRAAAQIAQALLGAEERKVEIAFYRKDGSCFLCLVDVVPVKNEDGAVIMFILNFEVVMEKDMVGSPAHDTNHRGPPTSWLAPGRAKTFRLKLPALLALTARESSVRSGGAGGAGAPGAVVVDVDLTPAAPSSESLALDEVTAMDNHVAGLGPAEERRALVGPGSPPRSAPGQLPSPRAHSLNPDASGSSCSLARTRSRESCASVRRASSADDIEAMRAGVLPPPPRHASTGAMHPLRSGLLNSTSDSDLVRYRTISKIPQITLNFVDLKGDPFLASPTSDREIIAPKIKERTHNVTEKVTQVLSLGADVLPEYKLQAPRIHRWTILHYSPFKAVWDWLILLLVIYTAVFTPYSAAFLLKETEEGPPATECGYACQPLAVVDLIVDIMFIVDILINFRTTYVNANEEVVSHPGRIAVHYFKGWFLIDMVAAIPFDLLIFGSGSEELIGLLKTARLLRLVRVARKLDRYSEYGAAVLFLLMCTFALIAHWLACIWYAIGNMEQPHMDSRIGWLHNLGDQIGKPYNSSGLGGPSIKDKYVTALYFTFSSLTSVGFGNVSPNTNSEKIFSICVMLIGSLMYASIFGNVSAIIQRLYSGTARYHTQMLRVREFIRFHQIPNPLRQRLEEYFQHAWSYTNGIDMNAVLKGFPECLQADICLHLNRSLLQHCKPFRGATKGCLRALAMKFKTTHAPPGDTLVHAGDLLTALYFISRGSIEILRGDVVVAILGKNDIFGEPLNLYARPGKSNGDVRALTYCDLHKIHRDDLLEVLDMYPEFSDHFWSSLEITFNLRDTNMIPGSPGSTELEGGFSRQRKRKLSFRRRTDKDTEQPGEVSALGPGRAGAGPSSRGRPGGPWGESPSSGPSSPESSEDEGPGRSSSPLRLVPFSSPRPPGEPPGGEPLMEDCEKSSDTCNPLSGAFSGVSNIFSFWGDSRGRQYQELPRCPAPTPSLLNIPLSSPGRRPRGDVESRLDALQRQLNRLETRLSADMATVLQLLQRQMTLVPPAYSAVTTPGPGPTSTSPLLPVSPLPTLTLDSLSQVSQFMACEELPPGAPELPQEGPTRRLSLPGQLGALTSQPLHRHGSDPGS
row,Compound,"hERG current change (%, negative = inhibition) at 1uM [%]"
1,O=C(NCc1ccco1)c1n[nH]c(=O)c2ccccc12,11.8
2,CN(C)CCNc1nc2sc3c(c2c(=O)n1-c1ccc(F)cc1)CCCCC3,6.73
3,CCOCCCN(C)C1CCN(C(=O)c2oc3ccccc3c2NC(=O)c2ccc(F)cc2)CC1,-85.6
4,O=C(O)c1ccc2c(=O)[nH]c(CN3CCOCC3)nc2c1,15.6
5,O=C(CN1C(=O)CSc2ccccc21)N1CCc2ccccc21,9.93
6,COc1ccc(CNC(=O)c2cc3c(=O)n4ccccc4nc3n(CC3CCCO3)c2=N)cc1 (stereo not drawn),-80.4
7,CCCn1c(=NC(=O)c2ccco2)c(C(=O)OCC)cc2c(=O)n3ccccc3nc21,-6.68
8,O=C(/C=C/c1ccc(F)cc1)Nc1cc(S(=O)(=O)N2CCOCC2)ccc1N1CCCC1,-60.3
9,COc1ccc(C(=O)C2CCCN(Cc3cccn3-c3nccs3)C2)cc1OC (stereo not drawn),-90.2
10,N=c1c(C(=O)NC2CCCC2)cc2c(=O)n3ccccc3nc2n1CCCN1CCOCC1,-63.7
11,CN1CCN(CC(O)COC(c2ccc(Cl)cc2)c2ccc(Cl)cc2)CC1.Cl (stereo not drawn),-47.8
12,Cc1nc2ccccn2c1C(=O)N=Nc1c(O)[nH]c2ccccc12,13.2
13,CN(C)c1ccc(CN(C(=O)/C=C/c2ccco2)C2CCS(=O)(=O)C2)cc1 (stereo not drawn),11.7
14,Cc1cccc2sc(N(CCCN(C)C)C(=O)c3nc4ccccc4s3)nc12.Cl,3.73
15,COc1cc(C(=O)N2CCN(C3CCCCC3)CC2)cc(OC)c1OC.O=C(O)C(=O)O,14.5
16,CCOc1ccc(OCCCC(=O)ON=C(N)c2ccccc2C)cc1,2.24
17,COc1cc(/C=N/NC(=O)C2CCN(CC(O)COCc3ccccc3)CC2)ccc1O (stereo not drawn),-63.6
18,Cc1cccn2c(=O)c3cc(C(=O)NCC4CCCO4)c(=N)n(Cc4ccc(F)cc4)c3nc12 (stereo not drawn),-80.4
19,CC(C)CCC(CCNCc1ccccn1)c1ccc(Cl)cc1 (stereo not drawn),-40.7
20,Cc1cc(C)nc(SCc2n[nH]c(=S)n2C)n1,7.9

row,Compound,"hERG current change (%, negative = inhibition) at 1uM [%]"
1,O=C1C=C(c2ccc(-c3ccccc3)cc2)C[C@@H](c2ccc(F)cc2)C1,6.09
2,COc1ccc(/C=C(/NC(=O)c2ccccc2)C(=O)N2CCCCC2)cc1,6.93
3,Cl.c1ccc(CNc2nc(N3CCN(Cc4ccccc4)CC3)nc3ccccc23)cc1,10.4
4,Nc1nc(Cn2nnc(-c3ccccc3F)n2)nc(N2CCOCC2)n1,-53.8
5,CCN1CCN(CCNC(=O)Nc2ccc([N+](=O)[O-])cc2)CC1,13.2
6,COc1cccc(C(=O)NCCCN2CCN(CCCNC(=O)c3cccc(OC)c3)CC2)c1,-65.2
7,CN1C2C=C(N(CCc3c[nH]c4ccccc34)C(=O)c3ccc(Cl)cc3)CC1CC2.Cl (stereo not drawn),-41.4
8,N=c1c(S(=O)(=O)c2ccc(Cl)cc2)cc2c(=O)n3ccccc3nc2n1C1CCCC1,13.9
9,O=C(C1=C(O)C(=O)N(CCCN2CCOCC2)C1c1ccc(Cl)cc1)c1cc2ccccc2o1 (stereo not drawn),15.8
10,O=c1[nH]c(CN2CC=C(c3ccccc3)CC2)nc2scc(-c3cccs3)c12,14.1
11,COC(=O)CSc1nnc(-c2ccoc2C)n1-c1ccc(OC)cc1,8.81
12,CC1C(=O)CC(c2ccccc2)NC1c1ccccc1 (stereo not drawn),3.38
13,O=c1c2c(nc3n1CCS3)c1cc(F)ccc1n2Cc1cc(=O)n2cc(Cl)ccc2n1,10.3
14,Cc1cccn2c(=O)c3cc(C(=O)NCc4ccco4)c(=N)n(C(C)C)c3nc12,-84.9
15,COC(=O)[C@@H]1[C@H]2C[C@H]3c4[nH]c5ccccc5c4CCN3C[C@@H]2CC[C@@H]1O,-21.3
16,NC(=O)CC(NC(=O)Cc1cccc2ccccc12)c1ccc(NCCCN2CCCC2=O)c([N+](=O)[O-])c1 (stereo not drawn),8.49
17,Cc1ccc(CSCC(=O)NCc2cccs2)cc1,7.51
18,O=C(NCc1ccc2c(c1)OCO2)c1ccc(S(=O)(=O)C(F)F)cc1,-0.408
19,Cc1cc(S(=O)(=O)N2CCN(c3c(C)cccc3C)CC2)ccc1F,-0.574
20,CCC(=O)OCC(=O)Nc1ccc([N+](=O)[O-])cc1OC,9.97

row,Compound,"hERG current change (%, negative = inhibition) at 1uM [%]"
1,CC(=O)Nc1ccc(S(=O)(=O)NC2(C(F)(F)F)NC(=O)N(c3ccccc3F)C2=O)cc1 (stereo not drawn),19.3
2,COc1ccc(C(=O)C2CCCN(CCO)C2)c(C)c1 (stereo not drawn),12.5
3,COc1ccc2c(c1OC)CN(C)CCc1cc3c(cc1C(=O)C2)OCO3,-84
4,CCCCNC(=O)CN(c1ccc(Cl)c(Cl)c1)S(C)(=O)=O,7.06
5,CCOc1ccc(NC(=O)CN2CCN(CC(=O)Nc3ccccc3OC)CC2)cc1,-30.9
6,CN1C(=O)/C(=C\c2cc(Br)cs2)c2ccccc21,12.7
7,O=C(O)C(=O)O.O=[N+]([O-])c1ccc(OCCCCN2CCc3ccccc3C2)cc1,-81.1
8,CCOC(=O)C1CCN(CC(O)COc2ccc(C(C)=O)cc2)CC1.Cl (stereo not drawn),-30.4
9,CC1CCCN(C(=O)CN2CCC(c3nc4ccc(Cl)cc4[nH]3)CC2)C1 (stereo not drawn),-35.9
10,CC(=O)Nc1ccc(N/C(N)=N/c2nc(C)cc(C)n2)cc1,8.5
11,O=c1oc(-c2ccco2)nc2sc3c(c12)CCCC3,11.5
12,O=C1NCCc2c1[nH]c1ccccc21,-4.21
13,CCOc1ccccc1CN1C(=O)NC(C)(c2ccccc2)C1=O (stereo not drawn),-0.418
14,COc1cccc(-c2nc(OC(C)C)c3ccccc3n2)c1,7.09
15,Cc1c(S(=O)(=O)N2CCN(c3cccc(Cl)c3)CC2)c(=O)n(C)c(=O)n1C,5.16
16,O=C(NC1CC1)c1ccc(S(=O)(=O)NC2CCCCCC2)cc1,2.1
17,NC(=O)CSc1nnc(-c2ccccn2)n1N,12.4
18,CCCCn1c(=NC(=O)c2ccco2)c(C(=O)OCC)cc2c(=O)n3ccccc3nc21,-44.1
19,Cc1nc(SCCC(=O)O)c2cc(-c3ccccc3)sc2n1,6.67
20,Cc1c(C(=O)N2CCN(C(=O)c3ccco3)CC2)sc2nc(-c3ccc(F)cc3)cn12,-56.7
